# An excerpt weighted towards active compounds, which were near 19% of everything screened.
# HT1080NT lethal – kills 2HG-producing HT-1080-NT fibrosarcoma cells. HT-1080-NT fibrosarcoma viability, CellTiter-Glo ATP luminescence, 48 h. Potency, µM (titrated, usually from 46.1 µM), hits mostly cytotoxic. 360,000 compounds, 1.6% hits;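 also: NT is the 2HG producing partner of a matched IDH1 knockdown line; nearly all actives have a fitted effect of over 55% in size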
#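 Luminescent CellTiter-Glo readout after 48 hours of compound exposure at 37 degrees C defined viability of HT-1080-NT cells. Activity was normalized to DMSO wells and cell-free media wells; concentration-response curves were fitted and assigned curve classes.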
# KB-3-1 tox – kills parental KB-3-1 adenocarcinoma cells | KB-3-1 viability, CellTiter-Glo ATP luminescence, 72 h | AID 1347075 | 400,000 compounds, 1.4% hits | Potency, µM (titrated, usually from 46.1 µM), hits mostly cytotoxic; also: nearly all actives have a fitted effect of over 60% in size
#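 Multi-concentration cytotoxicity screen in KB-3-1 cells grown in DMEM lacking phenol red with 10% FBS. After 72 h at 37 °C with compound, ATP-dependent luminescence was recorded.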
# HT1080 IDH1KD tx – HT-1080 IDH1 knockdown cell toxicity (counter line). HT-1080 IDH1 knockdown viability, ATP luminescence, 48 h. Potency, µM (series often up to 46.1 µM), most hits filed as cytotoxic. 360,000 compounds, 2% hits. AID 686971
#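 HT-1080-IDH1KD cells (IDH1 knocked down), 750/well in RPMI with 5% FBS, treated with compound 48 h at 37 degrees C. Viability by CellTiter-Glo luminescence, normalised to DMSO and no-cell wells; concentration-response curves classed.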
# DT40 TDP1 no CPT – qHTS for Inhibitors of human tyrosyl-DNA phosphodiesterase 1 (TDP1): qHTS in cells in absence of CPT | DT40 Tdp1-/- hTDP1 cells, no CPT, ATP luminescence, 48 h | Potency, µM (doses to about 46.2 µM), usual class: inhibitors | 420,000 compounds, 15% hits; also: nearly all actives have a fitted effect of over 55% in size
#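 Chicken DT40 Tdp1-/- cells complemented with human TDP1, screened without camptothecin (DMSO vehicle only), 400 cells/well. Compounds pin-transferred, cells incubated at 37 °C for at least 48 hr. Growth read as ATP-dependent luminescence (CellTiter-Glo, 30 min at RT).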
# KB-V1 MDR tox – kills drug-selected multidrug resistant KB-V1 cells. KB-V1 MDR cells viability, CellTiter-Glo, 72 h. Potency, µM (titrated, usually from 46.1 µM), usual class: cytotoxic. 400,000 compounds, 3.4% hits. AID 1347076; also: nearly all actives have a fitted effect of over 60% in size
#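 Potencies derive from concentration-effect curves fitted to normalized luminescence (CellTiter-Glo) of KB-V1 cells treated for 72 h at 37 degrees C in phenol-red-free DMEM containing 10% FBS.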
# DT40 TDP1 CPT – growth inhibition of DT40 Tdp1-/-;hTDP1 cells with camptothecin (screen for TDP1 inhibitors); chicken DT40 Tdp1-/-;hTDP1 cells + 20 nM CPT, ATP luminescence, 48 h; Potency, µM (series often up to 46.2 µM), actives largely listed as inhibitors; 420,000 compounds, 12% hits; also: nearly all actives have a fitted effect of over 55% in size
#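 Chicken DT40 Tdp1-/- cells stably complemented with human TDP1 were seeded at 400 cells/well in medium containing 20 nM camptothecin, exposed to pin-transferred compounds, and grown at 37 °C for at least 48 hr. Viability was read as ATP luminescence.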
# Numbers stand for hits; n = inactive; u = inconclusive; x = not tested or not shown; ! = a repeat was not active; [ ] = dose if it differs, or a comment. Calls follow the shape of the dose curve; as a rule, active = well fitted curve in the direction sought with a large enough effect; inconclusive = small, poorly fitted or top-dose-only effect, or another doubt; inactive = no such curve, though single readings can be large; an effect the other way counts as inactive or inconclusive.
SMILES,HT1080NT lethal,KB-3-1 tox,HT1080 IDH1KD tx,DT40 TDP1 no CPT,KB-V1 MDR tox,DT40 TDP1 CPT
Cc1cccn2c(=O)c(C(=O)NCCCN3CCCCC3C)c(O)nc12 (stereo unspecified),n,n,n,n,n,n
COC(=O)c1c(C)oc2ccc(NS(=O)(=O)c3cccs3)cc12,n,u,n,n,u,u
CC(C)(C)c1ccc(C(=O)NNC(=S)NC(=O)c2cccnc2)cc1,u,u,u,7.31µM,u,7.31µM
CCc1ccc2oc(-c3ccc(NC(=O)c4cccc(Cl)c4Cl)cc3)nc2c1,x,u,x,u,n,u
CC(Oc1ccccc1)C(=O)N1CCc2ccccc2C1 (stereo unspecified),u,n,n,n,n,u
Cn1nc(C(F)(F)F)c(/C=N/OC(=O)c2ccccc2)c1SCc1ccc(Cl)cc1,n,n,n,u,18.4µM,u
COc1ccc(C(=O)NCc2ccc3c(c2)CCN3C(=O)c2cccc(C)c2)cc1OC,x,n,x,n,n,n
CCCC(=O)Nc1nnc(S(=O)(=O)N(CC(C)C)c2ccccc2)s1,n,n,n,n,n,n
Cc1c(C(=O)NN2CCN(C)CC2)cccc1[N+](=O)[O-],n,n,n,n,n,n
Cc1cccc(C)c1NC(=O)CN(C)S(=O)(=O)c1ccc(-c2ccc(=O)[nH]n2)s1,n,n,n,n,n,u
O=C(COc1cc(F)ccc1[N+](=O)[O-])NCCN1C(=O)CSC1=O,n,x,n,n,x,n
COc1ccc(CCNC(=O)CCn2c(=O)c3cccn3c3cccnc32)cc1OC,n,n,n,u,n,n
CCN(CC)S(=O)(=O)c1ccc(/C(O)=C(\C#N)c2nc3ccccc3n2C)cc1,n,n,n,u,u,u
c1ccc(CCN=C2CCCc3c2[nH]c2ccccc32)cc1,n,13µM,n,n,u,n
Cc1ccc(S(=O)(=O)N2CCN(C(=O)c3c(C)nn(-c4ccccc4)c3Cl)CC2)cc1,n,n,n,u,10µM,u
Cc1csc(SCC(=O)N2CCOc3ccc(C(O)C4CCCCC4)cc3C2)n1 (stereo unspecified),x,x,x,20.6µM,x,u
Cc1ccc(S(=O)(=O)N(C)C)cc1NC(=O)C(C)N(C)CCOc1ccc(Cl)cc1 (stereo unspecified),n,n,n,29µM,u,u
CCC(Cc1c(I)cc(I)c(N)c1I)C(=O)O (stereo unspecified),n,n,n,9µM!,n,n
CC(=O)N1CCC2(CCN(Cc3nccs3)CC2)CC1,x,x,x,n,x,n
CCOc1ccc(C2C(C(=O)OC)=C(C)NC3=C2C(=O)c2ccccc23)cc1OC (stereo unspecified),x,n,x,21µM,n,18µM
O=C(NC(=S)Nc1ccc(CN2CCOCC2)cc1)c1cccc([N+](=O)[O-])c1,n,n,n,n,n,n
Cc1ccc(-c2csc3nc(-c4ccncc4)[nH]c(=O)c23)cc1,n,u,n,2.59µM,n,4.11µM
COc1ccc(N2C(=O)CC(Sc3n[nH]c(-c4cccc(C)c4)n3)C2=O)cc1 (stereo unspecified),n,n,u,3.7µM,u,0.92µM
CCN(/N=C/C=C/c1ccccc1)c1cc(=O)n(C)c(=O)[nH]1,n,n,n,n,n,1.5µM
COc1cc(=O)n2c(c1C(=O)NCc1ccco1)CCN(C(=O)c1ccc(C)c(C)c1)CC2,x,x,x,n,x,n[9.04 µM]
SMILES,HT1080NT lethal,KB-3-1 tox,HT1080 IDH1KD tx,DT40 TDP1 no CPT,KB-V1 MDR tox,DT40 TDP1 CPT
CCc1nc2ccccc2c(C(=O)OCc2nnc(-c3ccccc3)o2)c1C,n,n,u,u,n,18µM
CCCCc1c(-c2ccccc2OC)ncn1CCc1ccc(Cl)cc1,u,u,u,20.6µM,11.6µM,u
COc1cccc(-n2ccnc2SCC(=O)Nc2ccccc2F)c1,n,n,n,n,u,n
CN1CCN(C(=S)c2cn(Cc3ccc(Br)cc3)c3ccccc23)CC1,u,n,u,u,n,21µM
CC1=C(C(=O)OCc2ccccc2)C(c2ccccc2OS(=O)(=O)c2ccccc2[N+](=O)[O-])NC(=O)N1CCCC(=O)O (stereo unspecified),n,n,n,u,n,n
CC(C)CCNC(=O)C(=O)Nc1cc2c3c(c1)CCC(=O)N3CCC2,n,n,n,n,n,n
COc1ccc(N2C(=O)C3C(C2=O)C(C(=O)c2ccc(Cl)cc2)N2CCCC32)cc1 (stereo unspecified),13µM,n,18µM,u,n,u
COc1ccccc1NC(=O)c1cc(S(=O)(=O)N2CCC3(CC2)OCCO3)ccc1F,n[9.24 µM],u,n,n,n,u
O=C(c1cccc(Cl)c1)N1CCC(=O)N([C@H](COCc2ccccc2)Cc2ccccc2)CC1,n,n,n,18.4µM,u,u
COc1ccc(S(=O)(=O)N(C)C[C@@H]2Oc3cc(Br)ccc3S(=O)(=O)N([C@H](C)CO)C[C@@H]2C)cc1,u,n,u,16µM,u,u
O=C(NNC(=S)Nc1cccc(C(F)(F)F)c1)c1ccccc1Cl,18.4µM,u,u,18.4µM,u,u
COc1ccc(-n2c(SCC#N)nc3c(sc(=S)n3-c3ccccc3)c2=O)c(OC)c1,n,u,n,u,n,u
COc1ccc(C)cc1N(C)C(=O)CCc1nc(-c2ccccc2F)no1,x,n,x,u,n,18µM
O=C(CNC(=O)c1ccco1)N/N=C/c1cccs1,n,n,n,n,n,n
COc1ccc(NC(=O)CN2C(=O)NC(c3ccccc3)(c3ccccc3)C2=O)cc1,n,n,n,u,n,u
COc1ccc(NC(=O)c2cc(-c3cc(C)cc(C)c3O)n[nH]2)cc1Cl,n,u,u,u,u,21µM
COc1ccc2[nH]cc(CCNc3cc(-c4ccc5c(c4)OCO5)ncn3)c2c1,x,x,x,21µM,x,u
Cn1cc(S(=O)(=O)N2CCCCC2)cc1C(=O)N1CCN(c2ccccc2F)CC1,x,n,x,u,n,n
CCN1CCCC1CNCc1cccc(OC)c1OCc1ccc(F)cc1 (stereo unspecified),n,n,n,u,12µM,n
COC(=O)c1ccc(NC(=O)C(=O)N2CCN(C(=S)Nc3ccc(C)cc3)CC2)cc1,n,n,n,n,n,n
c1ccc2c(Nc3nnc(-c4ccncc4)s3)cccc2c1,n,n,n,n,15µM,u
Cn1c(NCCN2CCCC2)nc2cc(-c3cccc(C(F)(F)F)c3)sc2c1=O,20.6µM,n,u,u,n,u
